GFP derepression = qHTS Assay for Epigenetic Modulators | Potency, µM (doses to about 46.1 µM) | mouse C127i GFP locus derepression, cytometry, 30 h | 68,000 tested, 0.09% active
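Murine C127i mammary cells carrying a silenced, stably integrated CMV-driven GFP reporter were treated with compound for 30 hours at 37 C. After PBS washes, GFP-positive cells were counted by laser-scanning microplate cytometry.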
HBB splicing = qHTS Assay for Modulators of Hemoglobin Beta Chain Splicing | HBB splicing reporter cell assay, activation; EGFP reporter with mutant IVS2-654 intron; response scale: normalised to 500 nM splice-correcting PNA | Potency, µM (titrated, usually from 46.1 µM), hits mostly activators | 65,000 tested, 0.06% active
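HeLa cells stably expressing EGFP interrupted by mutant beta-globin intron 2 (IVS2-654), 500/well in 2% FCS. Treated with compound for 2 days at 37C. Splicing correction scored as total well GFP intensity (488 nm excitation, 500-520 nm emission); 500 nM antisense PNA served as control.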
ALOX15 inhib = qHTS Assay for Inhibitors of 15-hLO (15-human lipoxygenase) | Potency, µM (highest dose often 57.1 µM), usual class: inhibitors | purified 15hLO-1, xylenol orange hydroperoxide absorbance | Polyunsaturated fatty acid lipoxygenase ALOX15 (Homo sapiens), P16050 | 74,000 tested, 1.4% active | AID 887, 2007; further: nearly all actives have a fitted effect of over 55% in size
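40 nM 15hLO-1 + cpd, 15 min RT; start w/ 50 uM AA (final), 6 min RT; stop/detect w/ 200 uM XO + 300 uM Fe(II) in 50 mM H2SO4, 30 min; A573/A405. Buffer 25 mM Hepes pH 7.5, 0.01% Triton X-100. No-enzyme wells as negative control.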
Ub-GFP proteasome = Ubiquitin-GFP Assay; Ubiquitin-GFP reporter cells, proteasome inhibition, GFP fluorescence; response scale: untreated = 0%, 10 µM MG-132 = 100%; Potency, µM (top dose mostly 45.9 µM), hits mostly activators; 67,000 tested, under 10 active; active means well fitted activation curve with a large enough effect, not every such curve was filed as active; inconclusive means small, poorly fitted or top-dose-only effect, or another doubt; inactive means no such curve, though single readings can be large or run the other way
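Proteasome block read as GFP accumulation: ubiquitin(G76V)-GFP U2OS cells exposed to compound (2.9 nM–46 uM) for 4 hr at 37 C. Normalization used untreated cells as 0% and 10 uM MG-132 as 100%; concentration-response curves fitted.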
Pol III holo inh = qHTS Assay for Inhibitors of DNA Polymerase III Holoenzyme System | AID 603, 2007 | 71,000 tested, 0.25% active | reconstituted DNA polymerase III holoenzyme replication, biochemical | Potency, µM (highest dose often 57.1 µM)
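Reconstituted *E. coli* holoenzyme (0.35 nM Pol III, 1 nM beta, 154 nM SSB, 2 nM primase) was preincubated with compound for 15 min at RT. Synthesis on 1.4 nM ssM13Gori ran 35 min, then was stopped with PicoGreen/EDTA and read as dsDNA fluorescence.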
Tau filament bind = qHTS Assay for Tau Filament Binding. 71,000 tested, 2% active. AID 596, 2007. Potency, µM (doses to about 57.1 µM). Microtubule-associated protein tau (Homo sapiens), P10636. recombinant tau filaments, thioflavin S fluorescence, 15 h; filaments grown with octadecylsulfate alongside compound;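 further: actives lower thioflavin S fluorescence by blocking filaments or displacing dye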
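ThS-based fibril read: tau 1 uM final, inducer ODS 30 uM final, 37 C for 15 h, ex 450/em 510 nm.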
A number is an active result; n = inactive; u = inconclusive; x = no result shown; [ ] = remark or other dose. Hits are enriched below; roughly 3.2% of the tested compounds scored in any of these assays. Unless noted, the call rests on the fitted dose curve; in most records, active means well fitted curve in the direction sought with a large enough effect; inconclusive means small, poorly fitted or top-dose-only effect, or another doubt; inactive means no such curve, though single readings can be large; an effect the other way counts as inactive or inconclusive.

SMILES | GFP derepression | HBB splicing | ALOX15 inhib | Ub-GFP proteasome | Pol III holo inh | Tau filament bind
Cc1nn(-c2ccc(F)cc2F)c2c1-c1nc(N3CCCC3)ncc1CC2 | n | n | 25.1µM | n | n | n
COc1ccc2c(c1)c1nnc(SCC(=O)N3CCCCC3C)nc1n2C (stereo unspecified) | n | n | n | n | n | n
CN1CCN(CC(=O)N2c3ccccc3C(=O)Nc3cccnc32)CC1 | n | n | n | n | n | n
NCCNC(=S)S | n[9.22 µM] | n[9.22 µM] | u | n[9.17 µM] | n[11.4 µM] | n[11.4 µM]
COc1ccc2[nH]cc(CCNc3cc(-c4ccccc4OC)ncn3)c2c1 | n[9.22 µM] | n | n | n | n | n
Cc1cc(Nc2cccc(F)c2)nc(-c2ccccc2O)n1 | n | n[0.369 µM] | 10µM | x | n | n
O=C(Nc1ccc(Cl)cc1C(=O)Nc1ccccn1)c1ccco1 | n | x | 0.159µM | n | n | n
Cc1sc(N)c(C(=O)c2cccc(C(F)(F)F)c2)c1C | n | x | n | n | n | 31.6µM
CCn1c(C)nc2cc(S(=O)(=O)N3CCCCC3)ccc21 | n | n | n | n | n | n
O=C(Nc1ccc(N2CCN(C(=O)c3ccccc3)CC2)cc1)c1ccc(Br)o1 | n | n | n | n | n | n
CCCCCCCCCCCCCC(=O)O | x | n | n | x | n | n
COc1ccc(N2Cc3cccc(C(=O)NC(C)CCc4ccco4)c3C2=O)cc1 (stereo unspecified) | n | n | 20µM | n | n | n
CC(=NC1CCCCC1)c1ccccc1O | n[9.22 µM] | n[9.22 µM] | u | n[9.17 µM] | n[11.4 µM] | n[11.4 µM]
Cc1ccc(C2C(C#N)=C(N)Oc3n[nH]c(-c4cccs4)c32)s1 (stereo unspecified) | n | n | 25.1µM | n | n | n
COc1cc(N=C(N)N=C(N)N)c2ncccc2c1 | n[9.22 µM] | n[9.22 µM] | n[11.4 µM] | n[9.17 µM] | n[11.4 µM] | n[11.4 µM]
Fc1ccc(-c2nc3nc4ccccc4nc3n2Cc2ccco2)cc1 | n | n | n | n | n | 15.8µM
CCN1C(C)=C(C(=O)OC)C(c2ccccc2)N2C(=O)[C@](O)(C(=O)OC)CC(C(C)=O)=C12 (stereo partly specified) | x | n[9.22 µM] | n[11.4 µM] | x | x | x
COCCCn1c(=N)c(C(=O)NCC2CCCO2)cc2c(=O)n3ccccc3nc21 (stereo unspecified) | n | n | 25µM | n | n | n
COc1ccc(N=c2oc3c(OC)cccc3cc2C(=O)NCc2ccco2)cc1OC | u | x | n | n | n | 1.26µM
CCOC(=O)N1CCC(NC(=O)c2cccc3c2C(=O)N(c2ccc(OC)cc2)C3)CC1 | n | n | u | n | n | n
CCOc1cc(N2CCOCC2)c(OCC)cc1NC(=O)CCS(=O)(=O)c1ccc(Cl)cc1 | n | n | n | n | n | 25µM
CCSc1ccccc1C(=O)Nc1cc(C)on1 | n | n | 12.6µM | n | n | n
COc1cc(O)c2c(O)c3c(c4c2c1[C@@]1(C4)C(C)=CCCC1(C)C)[C@H](O)[C@@]1(O)CC(=O)C(C(N)=O)=C(O)[C@]1(O)C3=O | n[9.22 µM] | n[9.22 µM] | u | n[9.17 µM] | n[11.4 µM] | n[11.4 µM]
Cc1ccc(-c2[nH]nc3c2C(c2cccnc2)C(C#N)=C(N)O3)cc1 (stereo unspecified) | n | n[0.369 µM] | n | n | n | n
COc1ccc(C(=O)c2cn[nH]c2-c2cc(Cl)ccc2O)cc1 | n | n | 20µM | n | n | n
COc1ccc(CCNC(=O)c2sc(=S)n(C)c2N)cc1 | n | n | n | n | n | n
Cc1ccc(CNC(=O)c2cc3c(=O)n4cccc(C)c4nc3n(CC3CCCO3)c2=N)cc1 (stereo unspecified) | n | n[1.84 µM] | n | n | n | 1.3µM
COc1cccc(N2CCN(S(=O)(=O)c3ccc4nc(-c5ccccc5)[nH]c4c3)CC2)c1 | n | n | n | n | n | n

Assay outcomes (PubChem BioAssay)
